Reference: PubChem BioAssay (NCATS)
Records with an inconclusive call do not appear. A call without a number means that no potency is given here. The source made the active and inactive calls. Unless noted, the call rests on the fitted dose curve. Peptide text beside a SMILES is read from it. * marks the point of attachment. Cbz = O=C(OCc1ccccc1)*

Assays:
[1] = qHTS for Inhibitors of the Functional Ribonucleoprotein Complex (vRNP) of Lassa (LASV) Arenavirus: LASV Primary Screen - GLuc reporter signal (AID 1347082; calls by dose curve; tested in HEK293 reporter line; further: nearly all actives have a fitted effect of over 60% in size; further: potency means the concentration at half of the fitted maximal effect)
[2] = qHTS for Inhibitors of the Functional Ribonucleoprotein Complex (vRNP) of Lassa (LASV) Arenavirus: Viability assay - alamar blue signal for LASV Primary Screen (AID 1347083; calls by dose curve; tested in HEK293 reporter line; further: nearly all actives have a fitted effect of over 80% in size; further: potency means the concentration at half of the fitted maximal effect)
[3] = qHTS for Inhibitors of the Functional Ribonucleoprotein Complex (vRNP) of Lymphocytic Choriomeningitis Arenaviruses (LCMV): Viability assay - alamar blue signal for LCMV Primary Screen (AID 1347085; calls by dose curve; tested in HEK293 reporter line; further: nearly all actives have a fitted effect of over 80% in size; further: potency means the concentration at half of the fitted maximal effect)
[4] = target: Nucleoprotein (Lymphocytic choriomeningitis virus (strain Armstrong)) (UniProt P09992); assay: qHTS for Inhibitors of the Functional Ribonucleoprotein Complex (vRNP) of Lymphocytic Choriomeningitis Arenaviruses (LCMV): LCMV Primary Screen - GLuc reporter signal (AID 1347086); further: nearly all actives have a fitted effect of over 70% in size; further: potency means the concentration at half of the fitted maximal effect
[5] = Cytotoxicity counterscreen for inhibitors of SARS-CoV-2 cell entry (AID 1645845); further: nearly all actives have a fitted effect of over 50% in size; further: potency means the concentration at half of the fitted maximal effect
Summary of the method: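 HEK293-ACE2 cells (Expi293F stably expressing human ACE2) seeded overnight, then compound for 1 h plus 48 h at 37C. Viability as ATP content by luminescence; normalized to wells with cells and media-only wells.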

[6] = Primary qHTS to identify inhibitors of SARS-CoV-2 cell entry (AID 1645846); conditions: activity change, negative = inhibition: at 57.1 µM (top of the series) unless noted; further: nearly all actives have a fitted effect of over 45% in size; further: potency means the concentration at half of the fitted maximal effect
Summary of the method: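 HEK293 cells stably expressing human ACE2, pre-treated 1 h with compound, then infected with MLV particles pseudotyped with Wuhan-Hu-1 spike (C-terminal 19-aa truncation). Luciferase luminescence after 48 h at 37 °C, normalised to spike PP and bald PP.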

[7] = Validation screen for inhibitors of Lassa infection (AID 463096)
[8] = Inducers of the Endoplasmic Reticulum Stress Response (ERSR) in human glioma: Validation (AID 504836; active means well fitted curve in the direction sought with a large enough effect)
Summary of the method: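 Stably transfected U87-MG glioma cells carrying a GRP78-based luciferase sensor; 16 h compound incubation. Luminescence end-point read 10 min after Bright-Glo addition at room temperature.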

Chain of Nucleoprotein (Lymphocytic choriomeningitis virus (strain Armstrong)) (P09992 whole entry, looked up): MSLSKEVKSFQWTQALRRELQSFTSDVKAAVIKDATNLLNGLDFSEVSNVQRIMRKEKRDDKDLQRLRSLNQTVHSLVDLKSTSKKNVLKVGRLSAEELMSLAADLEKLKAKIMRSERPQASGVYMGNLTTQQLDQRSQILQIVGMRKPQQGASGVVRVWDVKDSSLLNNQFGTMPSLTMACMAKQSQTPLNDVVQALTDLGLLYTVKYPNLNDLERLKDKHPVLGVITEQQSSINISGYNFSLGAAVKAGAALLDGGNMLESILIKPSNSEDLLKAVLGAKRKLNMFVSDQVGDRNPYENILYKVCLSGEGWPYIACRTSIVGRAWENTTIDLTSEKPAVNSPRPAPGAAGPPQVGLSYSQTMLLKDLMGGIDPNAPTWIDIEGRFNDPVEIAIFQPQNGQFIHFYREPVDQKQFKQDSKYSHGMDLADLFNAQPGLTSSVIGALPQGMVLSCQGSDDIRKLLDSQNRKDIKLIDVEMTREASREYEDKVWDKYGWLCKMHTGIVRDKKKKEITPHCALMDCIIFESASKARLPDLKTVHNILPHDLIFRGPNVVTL

| Structure (SMILES) | Potency [1] | Potency [2] | Potency [3] | Potency [4] | Potency [5] | Potency [6] | activity change, negative = inhibition [6] [%] | Potency [7] | outcome [8] |
| --- | --- | --- | --- | --- | --- | --- | --- | --- | --- |
| O=c1cc(-c2ccccc2)oc2cc(O)cc(O)c12 | inactive | inactive | inactive | inactive | inactive | inactive | – | – | – |
| CCCCC(C)(C)[C@H](O)C=C[C@H]1[C@H](O)CC(=O)[C@H]1CC=CCCCC(=O)O | inactive | inactive | inactive | inactive | inactive | – | -55.7 | – | – |
| CCCCC(F)(F)[C@@]1(O)CC[C@H]2[C@H](CC(=O)[C@@H]2CCCCCCC(=O)O)O1 | inactive | inactive | inactive | inactive | inactive | inactive | – | – | – |
| C=C(C)[C@@H]1CC[C@]2(C)CC[C@]3(C)[C@H](CC[C@@H]4[C@@]5(C)CC[C@H](O)C(C)(C)[C@H]5CC[C@]43C)[C@@H]12 | inactive | inactive | inactive | inactive | inactive | inactive | – | – | – |
| Clc1ccc2c(N3CCN(CCCN4CCN(c5ccnc6cc(Cl)ccc56)CC4)CC3)ccnc2c1 | inactive | inactive | inactive | inactive | inactive | – | -11.2 | – | – |
| CC(=O)OC1C(C)OC(Oc2c(-c3ccc(O)cc3)oc3cc(O)cc(O)c3c2=O)C(O)C1OC(C)=O (centres undefined) | inactive | inactive | inactive | inactive | inactive | inactive | – | – | – |
| CC(C)(O)CCc1ccc(OCc2cc(-c3cccc(OC(F)F)c3)c3ncccc3c2)cc1 | inactive | inactive | inactive | inactive | inactive | – | -16.6 | – | – |
| CCN1CCN(c2ccc(Nc3cc(N(C)C(=O)Nc4c(Cl)c(OC)cc(OC)c4Cl)ncn3)cc2)CC1 | inactive | inactive | inactive | inactive | inactive | inactive | – | – | – |
| O=C1NCCc2[nH]c(-c3ccncc3)cc21 | 21.7 µM (active) | 6.85 µM (active) | 6.11 µM (active) | 10.9 µM (active) | inactive | – | -95 | – | – |
| Cc1cn2cc(C(=O)N(C)CCO)cc(N[C@@H]3CCOc4cccc(C)c43)c2n1 | inactive | inactive | inactive | inactive | inactive | inactive | – | – | – |
| C=Cc1c(C)c2cc3nc(cc4[nH]c(cc5nc(cc1[nH]2)C(C)=C5CCC(=O)O)c(CCC(=O)OC)c4C)[C@@]1(C)C3=CC=C(C(=O)OC)[C@H]1C(=O)OC | 1.72 µM (active) | 0.344 µM (active) | 0.172 µM (active) | 0.217 µM (active) | inactive | inactive | – | – | – |
| CNC(=O)c1cc(COc2nnc(Nc3ccc(Cl)cc3)c3ccoc23)ccn1 | inactive | inactive | inactive | inactive | inactive | – | -17 | – | – |
| C[C@@H]1CC[C@@]2(OC1)OC1CC3C4CC=C5CC(O)CCC5(C)C4CCC3(C)C1[C@@H]2C (some centres undefined) | inactive | inactive | inactive | inactive | inactive | – | -1.34 | – | – |
| COc1ccc(-c2ccc3ncc4c(c3c2)n(-c2ccc(N3CCNCC3)c(C(F)(F)F)c2)c(=O)n4C)cn1 | 0.0022 µM (active) | inactive | inactive | inactive | 4.47 µM (active) | 3.16 µM (active) | – | – | – |
| O=C(CO)N1CCC(c2[nH]nc(-c3ccc(Cl)cc3)c2-c2ccncn2)CC1 | inactive | inactive | inactive | inactive | inactive | – | -14.2 | – | – |
| Cn1cnc2c(F)c(Nc3ccc(Br)cc3F)c(C(=O)NOCCO)cc21 | inactive | inactive | inactive | inactive | inactive | – | -25.1 | – | – |
| O=C(NC[C@H](O)CO)c1ccncc1Nc1ccc(I)cc1F | inactive | inactive | inactive | inactive | inactive | inactive | – | – | – |
| Cc1cnc(C(=O)O)c[n+]1[O-] | inactive | inactive | inactive | inactive | inactive | – | -9.41 | – | – |
| CCCCCNC(=O)N1CCC(CN(Cc2ccc(Cl)cc2)Cc2ccc([N+](=O)[O-])s2)C1 (centres undefined) | inactive | inactive | inactive | inactive | inactive | – | -21.9 | – | – |
| C[C@H](NC(=O)Cc1cc(F)cc(F)c1)C(=O)N[C@H](C(=O)OC(C)(C)C)c1ccccc1 | inactive | inactive | inactive | inactive | inactive | – | -33 | – | – |
| OCc1ccc(-c2ccc(-c3ccc(CO)s3)o2)s1 | inactive | inactive | inactive | inactive | inactive | inactive | – | – | – |
| Cc1cc(N2CCOCC2)cc2[nH]c(-c3c(NC[C@@H](O)c4cccc(Cl)c4)cc[nH]c3=O)nc12 | 3.85 µM (active) | 0.769 µM (active) | 0.863 µM (active) | 1.53 µM (active) | inactive | – | -9.29 | – | – |
| COC(=O)[C@H](c1ccccc1Cl)N1CCc2sccc2C1 | inactive | inactive | inactive | inactive | inactive | – | -28.2 | – | – |
| COc1nccc(-c2c(-c3ccc(F)cc3)ncn2C2CCC(O)CC2)n1 (centres undefined) | inactive | inactive | inactive | inactive | inactive | inactive | – | – | – |
| COc1ccc(Nc2nccc(NCCO)n2)cc1 | inactive | inactive | inactive | inactive | inactive | inactive | – | – | – |
| CCCCS(=N)(=O)CCC(N)C(=O)O (centres undefined) | inactive | inactive | inactive | inactive | inactive | inactive | – | inactive | inactive |
| CC(C)C[C@@H](C=O)NC(=O)[C@H](CC(C)C)NC(=O)[C@H](CC(C)C)NC(=O)OCc1ccccc1 (Cbz-Leu-Leu-Leu-aldehyde) | 1.93 µM (active) | 4.32 µM (active) | 5.44 µM (active) | 3.43 µM (active) | 1.12 µM (active) | – | -96.8 | – | – |
